Source: paper PMC7862700, “An all-to-all approach to the identification of sequence-specific readers for epigenetic DNA modifications on cytosine”

Columns and labels:
Assay in all cases: DAPPL (digital affinity profiling via proximity ligation, sequencing); 10 mM Tris-HCl pH 7.5, 50 mM NaCl, 1 mM DTT, 4% glycerol, room temperature, 30 min; GST-TFs on glutathione beads, 16-mer random dsDNA library, 0.1% formaldehyde crosslink after washing; high values mean tight binding
Conditions in all cases: protein: recombinant; tags: N-terminal GST; dsDNA, one strand shown
FLI1 = biological target: T1, FLI1 (Homo sapiens, UniProt Q01543 1-452)
T1 sequence: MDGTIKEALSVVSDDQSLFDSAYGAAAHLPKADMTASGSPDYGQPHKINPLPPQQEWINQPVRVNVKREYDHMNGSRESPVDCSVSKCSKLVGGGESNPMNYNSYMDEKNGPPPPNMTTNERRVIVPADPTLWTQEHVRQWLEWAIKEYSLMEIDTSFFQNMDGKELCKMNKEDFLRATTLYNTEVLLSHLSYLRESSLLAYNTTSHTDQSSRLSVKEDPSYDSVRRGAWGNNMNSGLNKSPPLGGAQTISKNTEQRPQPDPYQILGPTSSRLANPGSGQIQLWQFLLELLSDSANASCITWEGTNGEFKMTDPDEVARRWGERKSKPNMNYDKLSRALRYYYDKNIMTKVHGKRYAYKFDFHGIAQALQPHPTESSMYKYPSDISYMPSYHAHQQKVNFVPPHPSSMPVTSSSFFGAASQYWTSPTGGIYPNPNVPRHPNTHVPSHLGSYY
How it was run: (§1)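 Binding signal is each hexamer's read frequency for a factor divided by its frequency in the tag-only sample. The factors were GST-fused human transcription factors from yeast, captured on glutathione beads, DNA-barcoded and pooled with that sample. Pools were incubated with 200 nmole of a random double-stranded 16-mer DNA library in Tris/NaCl/DTT/glycerol buffer at room temperature for 30 min, then washed, crosslinked with 0.1% formaldehyde, proximity-ligated with BsaI/T4 ligase (1 h, 37 °C), PCR-amplified and sequenced on an Illumina NextSeq500.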

ELK1 = biological target: T2, ELK1 (Homo sapiens, UniProt P19419 1-428)
T2 sequence: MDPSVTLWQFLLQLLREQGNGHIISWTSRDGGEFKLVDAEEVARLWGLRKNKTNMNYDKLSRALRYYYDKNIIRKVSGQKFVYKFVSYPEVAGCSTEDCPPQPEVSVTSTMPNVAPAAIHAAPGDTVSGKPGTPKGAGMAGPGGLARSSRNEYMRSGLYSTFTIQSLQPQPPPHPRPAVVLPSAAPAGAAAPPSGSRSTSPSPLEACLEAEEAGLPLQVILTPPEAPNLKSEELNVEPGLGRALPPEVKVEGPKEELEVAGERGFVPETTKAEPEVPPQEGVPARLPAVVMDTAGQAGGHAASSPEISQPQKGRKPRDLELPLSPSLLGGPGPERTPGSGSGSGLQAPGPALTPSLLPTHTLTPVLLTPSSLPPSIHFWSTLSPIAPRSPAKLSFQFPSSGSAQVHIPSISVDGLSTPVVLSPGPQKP
How it was run: as §1

GABPA = biological target: T3, GABPA (Homo sapiens, UniProt Q06546 1-454)
T3 sequence: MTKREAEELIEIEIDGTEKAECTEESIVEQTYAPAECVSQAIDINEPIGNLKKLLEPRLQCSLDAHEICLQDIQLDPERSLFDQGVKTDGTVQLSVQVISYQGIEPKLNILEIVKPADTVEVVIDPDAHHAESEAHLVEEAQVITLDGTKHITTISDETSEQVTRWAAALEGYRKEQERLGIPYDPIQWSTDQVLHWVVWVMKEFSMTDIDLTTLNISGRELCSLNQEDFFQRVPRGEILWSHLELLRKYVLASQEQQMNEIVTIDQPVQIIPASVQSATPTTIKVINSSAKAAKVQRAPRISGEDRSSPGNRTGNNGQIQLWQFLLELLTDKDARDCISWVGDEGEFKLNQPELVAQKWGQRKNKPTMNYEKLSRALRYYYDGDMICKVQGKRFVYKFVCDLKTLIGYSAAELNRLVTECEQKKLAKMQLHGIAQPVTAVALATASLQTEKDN
How it was run: as §1

ERG = biological target: T4, ERG (Homo sapiens, UniProt P11308 1-479)
T4 sequence: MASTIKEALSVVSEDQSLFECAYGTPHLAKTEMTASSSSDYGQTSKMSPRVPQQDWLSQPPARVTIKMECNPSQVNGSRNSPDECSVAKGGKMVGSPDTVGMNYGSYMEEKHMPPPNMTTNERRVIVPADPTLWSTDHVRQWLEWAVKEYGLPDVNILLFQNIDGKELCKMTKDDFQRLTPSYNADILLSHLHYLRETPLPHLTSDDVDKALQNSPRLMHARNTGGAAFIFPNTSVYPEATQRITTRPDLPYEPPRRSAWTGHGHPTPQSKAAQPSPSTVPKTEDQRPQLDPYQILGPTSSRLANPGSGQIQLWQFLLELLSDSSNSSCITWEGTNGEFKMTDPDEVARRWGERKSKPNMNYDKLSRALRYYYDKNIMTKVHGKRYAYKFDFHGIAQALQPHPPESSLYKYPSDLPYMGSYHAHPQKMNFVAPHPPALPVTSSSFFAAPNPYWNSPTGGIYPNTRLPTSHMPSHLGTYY
How it was run: as §1

ELF1 = ELF1 (Homo sapiens, UniProt P32519 1-619)
How it was run: as §1

EHF = biological target: T5, EHF (Homo sapiens, UniProt Q9NZC4 1-300)
T5 sequence: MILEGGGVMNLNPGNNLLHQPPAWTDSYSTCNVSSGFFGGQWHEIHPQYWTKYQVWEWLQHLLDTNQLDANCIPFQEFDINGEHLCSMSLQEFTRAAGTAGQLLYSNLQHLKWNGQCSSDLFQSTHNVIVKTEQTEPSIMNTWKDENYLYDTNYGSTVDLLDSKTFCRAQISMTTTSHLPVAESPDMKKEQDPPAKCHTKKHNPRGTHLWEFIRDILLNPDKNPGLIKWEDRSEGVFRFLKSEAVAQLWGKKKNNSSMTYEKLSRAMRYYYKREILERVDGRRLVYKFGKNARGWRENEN
How it was run: as §1

SPI1 = SPI1 (Homo sapiens, UniProt P17947 1-270)
How it was run: as §1

SPIB = SPIB (Homo sapiens, UniProt Q01892 1-262)
How it was run: as §1

ELK3 = biological target: T6, ELK3 (Homo sapiens, UniProt P41970 1-407)
T6 sequence: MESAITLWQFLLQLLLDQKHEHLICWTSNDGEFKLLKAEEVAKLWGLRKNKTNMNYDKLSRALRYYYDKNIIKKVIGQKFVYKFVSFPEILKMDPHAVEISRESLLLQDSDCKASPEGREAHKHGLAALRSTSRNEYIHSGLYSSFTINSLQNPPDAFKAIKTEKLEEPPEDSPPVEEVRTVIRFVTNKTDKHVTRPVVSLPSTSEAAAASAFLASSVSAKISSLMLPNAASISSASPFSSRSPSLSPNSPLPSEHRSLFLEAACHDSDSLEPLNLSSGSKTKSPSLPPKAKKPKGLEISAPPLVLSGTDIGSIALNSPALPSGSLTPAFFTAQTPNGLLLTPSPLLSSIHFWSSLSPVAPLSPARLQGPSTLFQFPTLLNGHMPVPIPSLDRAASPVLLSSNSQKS
How it was run: as §1

Sequence of SPIB (Q01892 whole entry): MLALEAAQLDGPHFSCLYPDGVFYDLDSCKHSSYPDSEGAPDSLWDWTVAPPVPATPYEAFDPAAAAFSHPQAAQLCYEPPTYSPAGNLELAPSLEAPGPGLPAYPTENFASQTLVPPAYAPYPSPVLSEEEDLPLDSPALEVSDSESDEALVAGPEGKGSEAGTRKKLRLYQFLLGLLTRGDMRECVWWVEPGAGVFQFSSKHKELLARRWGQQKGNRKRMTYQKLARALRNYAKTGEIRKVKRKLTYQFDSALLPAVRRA
Sequence of ELF1 (P32519 whole entry): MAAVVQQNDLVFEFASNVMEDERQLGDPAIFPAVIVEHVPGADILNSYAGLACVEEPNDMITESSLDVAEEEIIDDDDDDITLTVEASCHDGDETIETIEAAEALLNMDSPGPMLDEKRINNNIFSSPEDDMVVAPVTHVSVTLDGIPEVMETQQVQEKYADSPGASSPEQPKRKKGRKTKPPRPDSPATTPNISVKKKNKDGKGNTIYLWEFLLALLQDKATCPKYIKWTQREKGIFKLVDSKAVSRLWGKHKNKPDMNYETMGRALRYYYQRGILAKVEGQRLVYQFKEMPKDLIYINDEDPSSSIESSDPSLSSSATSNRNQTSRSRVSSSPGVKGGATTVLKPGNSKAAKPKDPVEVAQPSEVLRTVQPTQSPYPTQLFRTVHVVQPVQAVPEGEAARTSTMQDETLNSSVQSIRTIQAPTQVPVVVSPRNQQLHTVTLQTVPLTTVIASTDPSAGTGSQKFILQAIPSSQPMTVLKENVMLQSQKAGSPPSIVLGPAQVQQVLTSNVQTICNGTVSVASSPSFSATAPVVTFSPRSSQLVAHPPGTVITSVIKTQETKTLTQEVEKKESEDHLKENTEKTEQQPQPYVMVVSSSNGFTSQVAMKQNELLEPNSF

Sequence | binding signal (FLI1) | binding signal (ELK1) | binding signal (GABPA) | binding signal (ERG) | binding signal (ELF1) | binding signal (EHF) | binding signal (SPI1) | binding signal (SPIB) | binding signal (ELK3)
ACTAAT | 1.33 fold enrichment (6-mer frequency, TF over GST control) | 1.27 fold enrichment (6-mer frequency, TF over GST control) | 1.23 fold enrichment (6-mer frequency, TF over GST control) | 1.2 fold enrichment (6-mer frequency, TF over GST control) | 1.33 fold enrichment (6-mer frequency, TF over GST control) | 1.37 fold enrichment (6-mer frequency, TF over GST control) | 1.28 fold enrichment (6-mer frequency, TF over GST control) | 1.39 fold enrichment (6-mer frequency, TF over GST control) | 1.37 fold enrichment (6-mer frequency, TF over GST control)
ACTTGC | 1.46 fold enrichment (6-mer frequency, TF over GST control) | 1.48 fold enrichment (6-mer frequency, TF over GST control) | 1.42 fold enrichment (6-mer frequency, TF over GST control) | 1.41 fold enrichment (6-mer frequency, TF over GST control) | 1.37 fold enrichment (6-mer frequency, TF over GST control) | 1.52 fold enrichment (6-mer frequency, TF over GST control) | 1.54 fold enrichment (6-mer frequency, TF over GST control) | 1.35 fold enrichment (6-mer frequency, TF over GST control) | 1.35 fold enrichment (6-mer frequency, TF over GST control)
CGTAAT | 1.19 fold enrichment (6-mer frequency, TF over GST control) | 1.14 fold enrichment (6-mer frequency, TF over GST control) | 1.13 fold enrichment (6-mer frequency, TF over GST control) | 1.19 fold enrichment (6-mer frequency, TF over GST control) | 1.18 fold enrichment (6-mer frequency, TF over GST control) | 1.13 fold enrichment (6-mer frequency, TF over GST control) | 1.16 fold enrichment (6-mer frequency, TF over GST control) | 1.19 fold enrichment (6-mer frequency, TF over GST control) | 1.04 fold enrichment (6-mer frequency, TF over GST control)
CTAGAT | 1.13 fold enrichment (6-mer frequency, TF over GST control) | 1.18 fold enrichment (6-mer frequency, TF over GST control) | 1.23 fold enrichment (6-mer frequency, TF over GST control) | 1.12 fold enrichment (6-mer frequency, TF over GST control) | 1.15 fold enrichment (6-mer frequency, TF over GST control) | 1.17 fold enrichment (6-mer frequency, TF over GST control) | 1.2 fold enrichment (6-mer frequency, TF over GST control) | 1.17 fold enrichment (6-mer frequency, TF over GST control) | 1.16 fold enrichment (6-mer frequency, TF over GST control)
ATTTGG | 1.44 fold enrichment (6-mer frequency, TF over GST control) | 1.33 fold enrichment (6-mer frequency, TF over GST control) | 1.39 fold enrichment (6-mer frequency, TF over GST control) | 1.36 fold enrichment (6-mer frequency, TF over GST control) | 1.36 fold enrichment (6-mer frequency, TF over GST control) | 1.35 fold enrichment (6-mer frequency, TF over GST control) | 1.38 fold enrichment (6-mer frequency, TF over GST control) | 1.32 fold enrichment (6-mer frequency, TF over GST control) | 1.33 fold enrichment (6-mer frequency, TF over GST control)
TTCTGA | 1.37 fold enrichment (6-mer frequency, TF over GST control) | 1.39 fold enrichment (6-mer frequency, TF over GST control) | 1.27 fold enrichment (6-mer frequency, TF over GST control) | 1.31 fold enrichment (6-mer frequency, TF over GST control) | 1.27 fold enrichment (6-mer frequency, TF over GST control) | 1.32 fold enrichment (6-mer frequency, TF over GST control) | 1.21 fold enrichment (6-mer frequency, TF over GST control) | 1.32 fold enrichment (6-mer frequency, TF over GST control) | 1.38 fold enrichment (6-mer frequency, TF over GST control)
CTGGCT | 1.33 fold enrichment (6-mer frequency, TF over GST control) | 1.31 fold enrichment (6-mer frequency, TF over GST control) | 1.37 fold enrichment (6-mer frequency, TF over GST control) | 1.3 fold enrichment (6-mer frequency, TF over GST control) | 1.25 fold enrichment (6-mer frequency, TF over GST control) | 1.26 fold enrichment (6-mer frequency, TF over GST control) | 1.18 fold enrichment (6-mer frequency, TF over GST control) | 1.22 fold enrichment (6-mer frequency, TF over GST control) | 1.12 fold enrichment (6-mer frequency, TF over GST control)
TAAAAT | 1.17 fold enrichment (6-mer frequency, TF over GST control) | 1.2 fold enrichment (6-mer frequency, TF over GST control) | 1.25 fold enrichment (6-mer frequency, TF over GST control) | 1.19 fold enrichment (6-mer frequency, TF over GST control) | 1.24 fold enrichment (6-mer frequency, TF over GST control) | 1.1 fold enrichment (6-mer frequency, TF over GST control) | 1.25 fold enrichment (6-mer frequency, TF over GST control) | 1.2 fold enrichment (6-mer frequency, TF over GST control) | 1.1 fold enrichment (6-mer frequency, TF over GST control)
